Results from PubChem BioAssay AID2778 (National Center for Advancing Translational Sciences (NCATS), 2010).
Records with an inconclusive call do not appear. Entries that show only a call come without a potency. Calls of active or inactive are those of the source. Calls follow the shape of the dose curve; as a rule, active = well fitted inhibition curve with a large enough effect; inconclusive = small, poorly fitted or top-dose-only effect, or effect the other way; inactive = flat fitted curve, though single readings scatter. Positions of bridges follow the written chain, without caps; N, C: chain ends. Non-standard residues stand in square brackets, D forms with d. Residues, ends and D or L forms follow the SMILES beside them. ξ: configuration not given here. *: point of attachment. Octanoyl(6-Me) = CCC(C)CCCCC(=O)*; ξThr(3R) = C[C@@H](O)C(N)C(=O)O; dDab = NCC[C@@H](N)C(=O)O; Dab = NCC[C@H](N)C(=O)O

What follows are molecules tested against Menin (Homo sapiens) (UniProt O00255) (assay: Confirmation of Inhibitors Targeting the Menin-MLL Interaction in MLL Related Leukemias: Confirmation in an HTRF (commercial TR-FRET) Assay using His-tagged menin and biotin-labeled MLL peptide). Conditions: His-menin / biotin-MLL peptide binding; series mostly up to 126 µM.
Chain of Menin (Homo sapiens) (O00255 whole entry, looked up): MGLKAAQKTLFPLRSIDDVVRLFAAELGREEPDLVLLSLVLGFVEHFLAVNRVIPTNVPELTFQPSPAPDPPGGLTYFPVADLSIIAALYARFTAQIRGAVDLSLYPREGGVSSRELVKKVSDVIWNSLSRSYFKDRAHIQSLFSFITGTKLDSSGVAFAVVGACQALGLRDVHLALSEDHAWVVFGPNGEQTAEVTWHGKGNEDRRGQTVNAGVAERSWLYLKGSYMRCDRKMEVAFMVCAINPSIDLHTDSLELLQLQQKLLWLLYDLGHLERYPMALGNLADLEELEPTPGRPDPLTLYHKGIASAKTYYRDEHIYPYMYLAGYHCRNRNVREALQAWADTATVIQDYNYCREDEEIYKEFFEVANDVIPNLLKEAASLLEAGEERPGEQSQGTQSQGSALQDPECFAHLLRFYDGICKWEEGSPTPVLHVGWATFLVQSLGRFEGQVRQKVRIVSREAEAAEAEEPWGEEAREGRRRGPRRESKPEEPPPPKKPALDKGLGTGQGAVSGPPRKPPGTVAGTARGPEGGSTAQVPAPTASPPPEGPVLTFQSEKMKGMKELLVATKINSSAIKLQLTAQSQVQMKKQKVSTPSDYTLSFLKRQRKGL
Procedure, shortened: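 HTRF: His6-menin (200 nM) and biotin-MLL-w.t. peptide (80 nM) preincubated 15 min, then compounds 1 hr at ambient, before Eu-cryptate anti-His (3.5 nM) and streptavidin-XL665 (10 nM) for 1 h; 50 mM Tris-HCl pH 7.5, 50 mM NaCl, 1 mM DTT, BSA.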
Potency is read from the fitted curve at half-maximal effect.

SMILES	Potency
Cc1ccc(NS(=O)(=O)c2csc(C(N)=O)c2)cc1C	inactive
O=S(=O)(Nc1cccc(-c2cn3cccnc3n2)c1)c1ccccc1	inactive
CN(C)CCCNCC(=O)c1c(-c2ccccc2)n(C)c2ccccc12	inactive
COC(=O)COc1ccc(C(C2C(=O)CC(C)(C)CC2=O)C2C(=O)CC(C)(C)CC2=O)cc1	inactive
Cc1ccc(C2=NN(C(=O)c3ccccc3F)C(c3ccccc3F)C2)cc1 (stereo not given)	inactive
Cc1ccc(NC(=O)CN(C)C(=O)COc2cccc3cccnc23)cc1	inactive
CC(c1ccccc1)c1nnc(NC(=O)Nc2ccccc2F)s1 (stereo not given)	inactive
COc1ccc(CCNCc2cc(C)n(-c3ccc(OC)cc3)c2C)cc1	inactive
COC(CSc1nc(N)c2c3c(sc2n1)CN(C)CC3)OC	inactive
CCOC(=O)Cn1cnc2scc(-c3ccc(C)c(C)c3)c2c1=O	inactive
O=C(CCC1CCCCC1)NCCN1C2=NC[C@H](Cc3ccc(O)cc3)N2C[C@H]1Cc1ccc(O)cc1	inactive
O=C(C1CCCN(Cc2cccc(Cl)c2)C1)N1CCCCC1 (stereo not given)	inactive
COc1ccc2nc(NC(=O)CSc3nnc(N)s3)sc2c1	inactive
CCOc1ccc2c(c1)C(NC(C)=O)C(=O)N2CCN1CCOCC1 (stereo not given)	inactive
COc1ccccc1/C=N/n1c(N)c(S(=O)(=O)c2cccs2)c2nc3ccccc3nc21	inactive
CC(=O)NC1C(=O)N(CCN2CCOCC2)c2ccc(F)cc21 (stereo not given)	inactive
CCc1cc2c(N3CCN(c4nnc(CC)s4)CC3)ncnc2s1	25.1 µM (active)
CC1(C)CN=C(N2CCN(c3ncnc4sc5c(c34)CCCC5)CC2)S1	28.2 µM (active)

SMILES	Potency
O=C(O)c1ccccc1NS(=O)(=O)c1cccc(-n2sc3ccccc3c2=O)c1	inactive
Cc1cc2ccccc2nc1SCC(=O)Nc1nc(-c2ccccc2)cs1	inactive
COc1cc(NC(=O)c2cccnc2)c(OC)cc1NC(=O)c1ccc(Br)cc1	inactive
COc1ccc(C)cc1N(C(=O)c1snc(C(N)=O)c1N)C(C(=O)NC1CCCC1)c1ccc(F)cc1 (stereo not given)	inactive
COc1ccc(N(C(=O)c2ccncc2)S(=O)(=O)c2ccc(Cl)cc2)cc1	inactive
CN[C@H]1[C@H](O)[C@@H](O[C@@H]2[C@H](O)[C@@H](O[C@H]3OC(CN)=CC[C@H]3N)[C@@H](N)C[C@H]2N)OC[C@@]1(C)O	inactive
CC(c1cc2ccccc2s1)N(O)C(N)=O (stereo not given)	inactive
CCC(C)CCCCC(=O)N[C@@H](CCN)C(=O)N[C@H](C(=O)N[C@@H](CCN)C(=O)N[C@H]1CCNC(=O)C([C@@H](C)O)NC(=O)[C@@H](CCN)NC(=O)[C@H](CCN)NC(=O)[C@H](CC(C)C)NC(=O)[C@@H](CC(C)C)NC(=O)[C@H](CCN)NC1=O)[C@@H](C)O (stereo partly drawn) ({Octanoyl(6-Me)}-[Dab]T[Dab][Dab][Dab][dL]L[Dab][dDab][ξThr(3R)]; lactam 4-C)	inactive
CN(C)CCc1c[nH]c2ccc(CC3COC(=O)N3)cc12 (stereo not given)	inactive
O=C(Nc1nccs1)C(Br)C(Br)c1ccccc1 (stereo not given)	inactive
Cc1ccc(F)c(C2C3C=CCC(C)C3C(=O)N2Cc2ccccc2)c1 (stereo not given)	inactive
NC(=O)[C@@H]1CCCNc2c(I)cc([N+](=O)[O-])cc2C(=O)N[C@@H](CCCN=C(N)N)C(=O)N[C@@H](CCCN=C(N)N)C(=O)N1	inactive
O=C(CC(Sc1ccc(Br)cc1)C(=O)O)c1ccc(F)cc1 (stereo not given)	inactive
COc1cc(O)c(C(=O)c2ccccc2)cc1O	inactive
Oc1ccc(Nc2ncnc3c2oc2ccccc23)cc1	inactive
CC(C)Cc1cc(C(=O)NCCCN2CCOCC2)no1	inactive
Cc1[nH]nc(-c2ccc(OCc3cnn(-c4ccccc4)c3)c(C)c2O)c1Oc1ccccc1	inactive
